Key:
Assay in all cases: universal protein binding microarray (PBM); transcription factors of Arabidopsis thaliana; high values mean tight binding
GST-ANAC092(1-176) = target: T1, GST-ANAC092(1-176) (Arabidopsis thaliana, UniProt Q9FKA0 1-176); conditions: protein: recombinant; tags: GST; chain copies: 2; dsDNA, one strand shown
T1 sequence: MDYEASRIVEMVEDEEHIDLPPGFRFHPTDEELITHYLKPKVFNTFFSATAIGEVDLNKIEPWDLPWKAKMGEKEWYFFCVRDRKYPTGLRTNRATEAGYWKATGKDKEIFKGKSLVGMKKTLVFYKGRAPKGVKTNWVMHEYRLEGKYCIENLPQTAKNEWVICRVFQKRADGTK
In short: (§1)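 Protein amounts were determined by A280 or anti-GST western blot after glutathione–Sepharose 4B purification of GST-tagged proteins induced in cells, with zinc acetate included for zinc-finger proteins. Duplicate runs at 200 to 500 nM final were done on custom all-10-mer Agilent 4 × 180K arrays made double-stranded by primer extension. The normalised enrichment score (E-score) over gapped and ungapped 8-mers is the measure of binding.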

GST-ANAC019 NAC domain = target: T2, GST-ANAC019 NAC domain (Arabidopsis thaliana, UniProt Q9C932 14-162); conditions: protein: recombinant; tags: GST; chain copies: 2; dsDNA, one strand shown
T2 sequence: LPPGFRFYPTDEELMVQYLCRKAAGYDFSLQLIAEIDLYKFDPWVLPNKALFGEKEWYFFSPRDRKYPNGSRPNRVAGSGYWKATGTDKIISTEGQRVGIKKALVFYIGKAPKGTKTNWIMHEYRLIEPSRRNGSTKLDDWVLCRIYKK
In short: as §1

GST-ANAC055(1-171) = target: T3, GST-ANAC055(1-171) (Arabidopsis thaliana, UniProt Q9LDY8 1-171); conditions: protein: recombinant; tags: GST; chain copies: 2; dsDNA, one strand shown
T3 sequence: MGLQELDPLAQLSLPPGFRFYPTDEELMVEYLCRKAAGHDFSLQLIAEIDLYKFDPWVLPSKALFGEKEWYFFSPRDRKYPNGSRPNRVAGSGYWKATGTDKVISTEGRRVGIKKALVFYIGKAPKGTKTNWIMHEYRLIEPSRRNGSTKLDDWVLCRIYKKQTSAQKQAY
In short: as §1

GST-ATAF1 NAC domain = target: T4, GST-ATAF1 NAC domain (Arabidopsis thaliana, UniProt Q39013 7-158); conditions: protein: recombinant; tags: GST; chain copies: 2; dsDNA, one strand shown
T4 sequence: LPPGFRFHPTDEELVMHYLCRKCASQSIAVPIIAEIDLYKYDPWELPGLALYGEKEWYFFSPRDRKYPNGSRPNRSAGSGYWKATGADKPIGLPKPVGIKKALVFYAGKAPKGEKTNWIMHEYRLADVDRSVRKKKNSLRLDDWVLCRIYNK
In short: as §1

[1] = target: T5, GST-ANAC092(1-285) full length (Arabidopsis thaliana, UniProt Q9FKA0 1-285); conditions: protein: recombinant; tags: GST; chain copies: 2; dsDNA, one strand shown
T5 sequence: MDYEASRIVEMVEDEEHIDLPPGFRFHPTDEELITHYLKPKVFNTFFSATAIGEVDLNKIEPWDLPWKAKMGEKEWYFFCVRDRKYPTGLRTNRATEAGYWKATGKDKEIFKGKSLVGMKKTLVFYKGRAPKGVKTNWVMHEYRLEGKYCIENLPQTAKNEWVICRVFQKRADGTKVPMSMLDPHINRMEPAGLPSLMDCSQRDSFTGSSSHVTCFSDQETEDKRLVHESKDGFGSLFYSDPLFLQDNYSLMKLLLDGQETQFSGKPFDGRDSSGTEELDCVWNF
In short: as §1

GST-NAP(1-166) = target: T6, GST-NAP(1-166) (Arabidopsis thaliana, UniProt O49255 1-166); conditions: protein: recombinant; tags: GST; chain copies: 2; dsDNA, one strand shown
T6 sequence: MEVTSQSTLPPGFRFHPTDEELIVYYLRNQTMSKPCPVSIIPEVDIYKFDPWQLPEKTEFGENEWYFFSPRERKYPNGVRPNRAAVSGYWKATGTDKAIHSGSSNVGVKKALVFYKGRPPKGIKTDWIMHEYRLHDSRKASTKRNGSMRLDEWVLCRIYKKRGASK
In short: as §1

GST-NST2(1-184) = target: T7, GST-NST2(1-184) (Arabidopsis thaliana, UniProt Q9M274 1-184); conditions: protein: recombinant; tags: GST; chain copies: 2; dsDNA, one strand shown
T7 sequence: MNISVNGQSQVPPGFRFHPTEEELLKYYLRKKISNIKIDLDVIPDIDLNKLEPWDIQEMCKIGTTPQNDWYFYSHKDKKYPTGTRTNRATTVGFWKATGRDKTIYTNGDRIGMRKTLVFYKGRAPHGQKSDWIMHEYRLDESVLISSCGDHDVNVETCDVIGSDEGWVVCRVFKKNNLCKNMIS
In short: as §1

GST-NTL8 NAC domain = target: T8, GST-NTL8 NAC domain (Arabidopsis thaliana, UniProt Q9XIN7 14-156); conditions: protein: recombinant; tags: GST; chain copies: 2; dsDNA, one strand shown
T8 sequence: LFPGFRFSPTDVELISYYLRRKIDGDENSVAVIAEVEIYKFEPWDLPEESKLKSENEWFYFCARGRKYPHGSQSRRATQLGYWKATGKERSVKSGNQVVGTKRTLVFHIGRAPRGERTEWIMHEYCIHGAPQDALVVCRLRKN
In short: as §1

GST-SND1(1-203) = target: T9, GST-SND1(1-203) (Arabidopsis thaliana, UniProt Q9LPI7 1-203); conditions: protein: recombinant; tags: GST; chain copies: 2; dsDNA, one strand shown
T9 sequence: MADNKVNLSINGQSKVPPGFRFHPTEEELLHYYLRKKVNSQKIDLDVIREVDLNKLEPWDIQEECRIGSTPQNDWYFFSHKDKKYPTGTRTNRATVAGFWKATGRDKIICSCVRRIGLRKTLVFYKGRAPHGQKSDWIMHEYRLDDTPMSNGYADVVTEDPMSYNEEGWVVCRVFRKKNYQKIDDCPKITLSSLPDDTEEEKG
In short: as §1

GST-VND3 NAC domain = target: T10, GST-VND3 NAC domain (Arabidopsis thaliana, UniProt Q9FH59 12-162); conditions: protein: recombinant; tags: GST; chain copies: 2; dsDNA, one strand shown
T10 sequence: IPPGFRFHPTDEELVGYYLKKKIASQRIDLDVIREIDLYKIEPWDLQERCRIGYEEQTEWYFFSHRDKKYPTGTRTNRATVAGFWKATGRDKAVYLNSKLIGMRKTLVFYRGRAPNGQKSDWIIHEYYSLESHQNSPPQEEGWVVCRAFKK
In short: as §1

GST-VND7 NAC domain = target: T11, GST-VND7 NAC domain (Arabidopsis thaliana, UniProt Q9C8W9 9-158); conditions: protein: recombinant; tags: GST; chain copies: 2; dsDNA, one strand shown
T11 sequence: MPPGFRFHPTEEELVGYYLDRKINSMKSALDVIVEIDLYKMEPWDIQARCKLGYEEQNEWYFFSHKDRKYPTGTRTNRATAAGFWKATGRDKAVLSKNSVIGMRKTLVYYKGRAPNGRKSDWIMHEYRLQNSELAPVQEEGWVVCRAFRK
In short: as §1

GST-WRKY1(266-371) = GST-WRKY1(266-371) (Arabidopsis thaliana, UniProt Q9SI37 266-371); conditions: protein: recombinant; tags: GST; dsDNA, one strand shown
Chain of GST-WRKY1(266-371) (Q9SI37 266-371): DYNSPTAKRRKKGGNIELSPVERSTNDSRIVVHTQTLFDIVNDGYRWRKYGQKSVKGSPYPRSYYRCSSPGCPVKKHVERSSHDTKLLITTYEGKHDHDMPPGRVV
In short: as §1

GST-NTL6(1-168) = GST-NTL6(1-168) (Arabidopsis thaliana, UniProt Q9SCK6 1-168); conditions: protein: recombinant; tags: GST; chain copies: 2; dsDNA, one strand shown
Chain of GST-NTL6(1-168) (Q9SCK6 1-168): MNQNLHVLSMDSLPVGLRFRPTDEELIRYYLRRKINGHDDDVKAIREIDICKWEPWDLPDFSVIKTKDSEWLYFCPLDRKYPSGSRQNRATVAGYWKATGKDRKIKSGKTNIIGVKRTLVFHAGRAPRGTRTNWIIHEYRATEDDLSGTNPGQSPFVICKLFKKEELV
In short: as §1

| Sequence | binding signal (GST-ANAC092(1-176)) [E-score] | binding signal (GST-ANAC019 NAC domain) [E-score] | binding signal (GST-ANAC055(1-171)) [E-score] | binding signal (GST-ATAF1 NAC domain) [E-score] | binding signal [1] [E-score] | binding signal (GST-NAP(1-166)) [E-score] | binding signal (GST-NST2(1-184)) [E-score] | binding signal (GST-NTL8 NAC domain) [E-score] | binding signal (GST-SND1(1-203)) [E-score] | binding signal (GST-VND3 NAC domain) [E-score] | binding signal (GST-VND7 NAC domain) [E-score] | binding signal (GST-WRKY1(266-371)) [E-score] | binding signal (GST-NTL6(1-168)) [E-score] |
| --- | --- | --- | --- | --- | --- | --- | --- | --- | --- | --- | --- | --- | --- |
| ATTGCGTG | 0.494 | 0.466 | 0.452 | 0.355 | 0.494 | 0.458 | 0.459 | 0.188 | 0.471 | 0.441 | 0.46 | 0.0947 | – |
| TAGCGTAA | 0.453 | 0.0774 | 0.173 | 0.281 | 0.454 | 0.221 | 0.412 | – | 0.492 | 0.297 | 0.347 | – | 0.123 |
| GTCACGCA | 0.319 | 0.307 | 0.236 | 0.193 | 0.4 | 0.197 | 0.119 | – | 0.257 | 0.167 | 0.252 | 0.228 | – |
| ACACACGC | 0.37 | 0.169 | 0.199 | 0.135 | 0.423 | 0.0855 | 0.221 | – | 0.221 | 0.198 | 0.213 | – | 0.0666 |
| CAACACGC | 0.418 | 0.304 | 0.227 | 0.172 | 0.436 | 0.252 | 0.229 | 0.0505 | 0.259 | 0.162 | 0.218 | 0.125 | – |
| TAACGTGA | 0.42 | 0.144 | 0.213 | 0.208 | 0.419 | 0.168 | 0.257 | – | 0.385 | 0.251 | 0.0561 | – | 0.0647 |
| AGTCAAAA | 0.157 | 0.0721 | – | 0.234 | 0.0672 | – | – | – | 0.111 | 0.104 | 0.0632 | 0.47 | – |
